# IL-1B inflam inh – inflammasome signaling inhibition, IL-1 beta readout; THP-1 LPS/ATP IL-1B secretion, AlphaLISA, 16 h; active compounds read low; activity change, % at 57.5 µM; 360,000 tested, 4.7% active; AID 743279; in the data active = activity change below about -50%; inconclusive = mostly about -30% to -49%
#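 THP-1 cells pretreated 1 hr with compounds (up to 57.5 uM final), then stimulated with LPS (250 ng/mL final) plus ATP (1.25 mM final); secreted IL-1B measured by AlphaLISA after 16 hr, decreased signal indicating inhibition.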
# HT1080 IDH1KD tx – toxicity to HT-1080 IDH1 knockdown cells (counter line) | HT-1080 IDH1 knockdown viability, ATP luminescence, 48 h | 360,000 tested, 2% active | Potency, µM (titrated, usually from 46.1 µM), inactives show top-dose activity, negative = toxicity, usual class: cytotoxic;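 also: potency is read from the fitted curve at half-maximal effect; 0% = DMSO wells and -100% = cell-free medium wells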
#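 Luminescent ATP read-out (CellTiter-Glo, 10 min at room temperature) after 48 h compound exposure at 37 °C gave viability of IDH1-knockdown HT-1080 cells. Activity was normalised to DMSO and cell-free wells, then fitted as concentration-response curves.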
# TDP1 cell CPT – growth inhibition of DT40 Tdp1-/-;hTDP1 cells with camptothecin (screen for TDP1 inhibitors); AID 686979; 420,000 tested, 12% active; Potency, µM (highest dose often 46.2 µM), for inactives: top-dose activity change, negative = growth inhibition, most hits filed as inhibitors; chicken DT40 Tdp1-/-;hTDP1 cells + 20 nM CPT, ATP luminescence, 48 h; also: potency is read from the fitted curve at half-maximal effect; nearly all actives have a fitted effect of over 55% in size
#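 Chicken DT40 Tdp1-/- cells stably complemented with human TDP1 were seeded at 400 cells/well in medium containing 20 nM camptothecin, exposed to pin-transferred compounds, and grown at 37 °C for at least 48 hr. Viability was read as ATP luminescence.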
# HT1080-NT tox – kills 2HG-producing HT-1080-NT fibrosarcoma cells; HT-1080-NT fibrosarcoma viability, CellTiter-Glo ATP luminescence, 48 h; Potency, µM (top dose mostly 46.1 µM), without a hit: top-dose activity, negative = less viability, hits mostly cytotoxic; 360,000 tested, 1.6% active; AID 686970;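 also: NT is the 2HG producing partner of a matched IDH1 knockdown line; potency is read from the fitted curve at half-maximal effect; 0% = DMSO-treated cells and -100% = media-only wells without cells; nearly all actives have a fitted effect of over 55% in size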
#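 Fibrosarcoma NT cells, 750 per well in 5% FBS RPMI, were exposed to compound for 48 hours. Viability: CellTiter-Glo luminescence.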
# DT40 TDP1 no CPT – qHTS for Inhibitors of human tyrosyl-DNA phosphodiesterase 1 (TDP1): qHTS in cells in absence of CPT; 420,000 tested, 15% active; DT40 Tdp1-/- hTDP1 cells, no CPT, ATP luminescence, 48 h; Potency, µM (titrated, usually from 46.2 µM), for the others: top-dose activity change, negative = growth inhibition, hits mostly inhibitors; AID 686978, 2013; also: potency is read from the fitted curve at half-maximal effect; nearly all actives have a fitted effect of over 55% in size
#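 A cellular qHTS used chicken DT40 cells lacking endogenous Tdp1 but carrying stably transfected human TDP1. Compounds were applied without camptothecin, and cell growth kinetics were judged by ATP-dependent luminescence after ≥48 hr.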
# * = called active by the depositor; i = inactive; ? = inconclusive; . = not tested or not shown; ! = not confirmed by another sample. Rows were chosen to be rich in hits. Some 19% of all compounds tested hit in one or more screens of this group. Unless noted, calls follow the shape of the dose curve; as a rule, active = well fitted curve in the direction sought with a large enough effect; inconclusive = small, poorly fitted or top-dose-only effect, or another doubt; inactive = no such curve, though single readings can be large; an effect the other way counts as inactive or inconclusive. Unless noted, % is scaled to controls: 0 for no effect and ±100 for the full control effect.
SMILES,IL-1B inflam inh,HT1080 IDH1KD tx,TDP1 cell CPT,HT1080-NT tox,DT40 TDP1 no CPT
CCOC(=O)c1cccc(NC(=O)NC(C)c2c(-n3cccc3)sc3c2CCN(C)C3)c1 (stereo unspecified),.,.,14.6µM*,.,16.4µM*
COc1ccc(Cc2nnc(NC(=O)c3ccc(OC(C)=O)cc3)s2)cc1OC,-7.9,-7.6%,-8.1%,0.3%,-15.3%
O=[N+]([O-])c1ccc(O)c(-c2nc(-c3ccccc3)c(-c3cccs3)[nH]2)c1,-3.6,?,20.6µM*,?,18.4µM*
CCCC(=O)O[C@]1(C(=O)COC(C)=O)CC[C@H]2[C@@H]3C[C@H](F)C4=CC(=O)C=C[C@]4(C)[C@@]3(F)[C@@H](O)C[C@@]21C,-75.3*,-17.9%,23.7µM*!,?,?
CC(C)(C)c1ccc(/C=N/NC(=S)NC2CCCCC2)cc1,-29.5,?,14.6µM*,-5.6%,11.6µM*
O=C(CSc1ccccc1Cl)c1ccco1,-12.8,-6.3%,20.6µM*,-3.0%,8.2µM*
C[C@H](CO)N1C[C@H](C)[C@H](CN(C)C(=O)c2ccccn2)Oc2cc(C#Cc3ccc(F)cc3)ccc2S1(=O)=O,0.0,-6.6%,20.6µM*,-24.3%,18.4µM*
CCCc1cc(=O)oc2cc(OCC(=O)NCCc3c[nH]c4ccc(OC)cc34)ccc12,-18.6,-24.1%,16.4µM*,-21.9%,14.6µM*
Cn1ccc(C(=O)NC(=S)Nc2ccc([N+](=O)[O-])cc2O)n1,-12.8,11.3%,-6.6%,-2.0%,-5.2%
Cc1cc(NC(=O)CCSc2ccccc2)no1,60.2,2.0%,-8.0%,0.1%,-0.1%
CN(C)c1ccc(CN(C(=O)c2ccc(Cl)c([N+](=O)[O-])c2)C2CCS(=O)(=O)C2)cc1 (stereo unspecified),-75.1*,?,?,?,?
C[C@@]12C(=O)N(c3cccc(F)c3)C(=O)N1[C@@H]1c3ccccc3OC[C@@H]1[C@H]2c1ccccc1,-8.0,-3.1%,?,?,14.6µM*
Cc1cc2oc(=O)cc(CN(C)Cc3cccc(F)c3)c2cc1Cl,9.5,11.3%,-29.2%,-12.2%,-15.9%
OCCN1CCN(c2ncnc3c2c(-c2ccccc2)cn3-c2ccc(F)cc2)CC1,-96.8*,18.4µM*,?,?,25.9µM*
CCOc1cccc(SCc2noc(C(=O)NCC3CCCO3)c2C(=O)O)c1 (stereo unspecified),16.9,1.7%,-2.2%,3.2%,-16.6%
COc1cc(/C=C(\NC(=O)c2ccccc2)C(=O)NC(C(=O)O)c2ccccc2)cc(OC)c1OC (stereo unspecified),12.5,7.1%,-2.6%,6.9%,1.2%
CCN1CCN(C(=O)c2cnn(-c3cccc(Cl)c3)c2C2CCN(C(=O)OC(C)(C)C)CC2)CC1,.,.,-23.4%,.,?
CC(=O)Nc1ccc(CNc2nc(NCc3cccs3)nc3ccsc23)cc1,33.3,?,-9.1%,?,-25.8%
CCOP(=O)(c1ccccc1)c1nc(-c2ccccc2C)oc1NCc1ccccc1 (stereo unspecified),15.2,6.3%,?,7.8%,23.1µM*
CCCNC(=S)NC1CC2CCCC(C1)N2Cc1ccc(F)cc1 (stereo unspecified),0.6,-2.6%,?,5.4%,18.4µM*
CCCCNc1ccc(C(CC(N)=O)NC(=O)c2ccccc2)cc1[N+](=O)[O-] (stereo unspecified),-11.6,-0.4%,18.4µM*,-2.2%,14.6µM*
Cc1ccc(S(=O)(=O)N2CCC(C(=O)Nc3ccccc3N3CCCCC3)CC2)cc1C,15.6,3.5%,18.4µM*,7.7%,?
O=C(CN1C(=O)C(c2ccccc2)Oc2cccnc21)NCc1ccccc1F (stereo unspecified),-12.3,-5.3%,20.6µM*,-4.9%,?
CCc1ccc2oc(C(=O)Nc3c(C)n(C)n(-c4ccccc4)c3=O)cc(=O)c2c1,.,.,-1.6%,.,-17.0%
Cc1cccc(/C=C/c2ccccc2)n1,.,.,-2.6%,.,-18.5%
SMILES,IL-1B inflam inh,HT1080 IDH1KD tx,TDP1 cell CPT,HT1080-NT tox,DT40 TDP1 no CPT
COC(=O)c1c(NC(=O)C2COc3ccccc3O2)sc2c1CCN(C(C)=O)C2 (stereo unspecified),13.9,-11.3%,11.6µM*,-0.1%,?
O=C(CSc1nc2c([nH]c3ccccc32)c(=O)n1-c1cccc(C(F)(F)F)c1)N1CCCC1,.,.,3.0%,.,-0.1%
CCOc1ccc(-n2c(C)nc3cc(C(=O)NCC4CCCO4)ccc32)cc1 (stereo unspecified),14.1,1.8%,-1.4%,1.1%,-13.8%
COCCN(CC(=O)Nc1ccccc1C(F)(F)F)C(=O)/C=C/c1cc(Cl)c2c(c1)OCCO2,-4.5,-34.4%,?,-1.4%,?
C=CCNc1nc(-c2sc(NC(=O)C(C)(C)C)nc2C)c(-n2cc(-c3ccccc3)nn2)s1,-0.9,?,20.6µM*,?,14.6µM*
Nc1ccccc1SC1CC(=O)N(c2ccc3c(c2)OCCO3)C1=O (stereo unspecified),-7.3,1.2%,-25.5%,4.6%,?
N#C/C(=C/c1cn(Cc2ccc(F)cc2)c2ccccc12)C(=O)Nc1cccc(Cl)c1,.,.,?,.,-28.0%
CCOC(=O)CN1C(=O)C(O)(CC(=O)c2cccc(OC)c2)c2ccccc21 (stereo unspecified),17.5,-13.5%,?,-3.1%,16.4µM*
Cc1ccc2cc3c(N)c4c(C)ccc(C)c4nc3nc2c1,19.6,4.2%,?,-3.8%,?
N#Cc1cccc(NC(=O)N2CCC(c3nc4c(nnn4Cc4cccc(Cl)c4)c(=O)[nH]3)CC2)c1,-62.7*,?,-0.2%,?,-3.3%
COc1ccc(C)cc1NC(=O)N1CCN(c2cc(-c3noc(C)n3)ccc2C)CC1,.,.,?,.,23.1µM*
Cc1cccc(-n2c(SCC(=O)N3CC(=O)Nc4ccccc43)nc3ccccc3c2=O)c1,?,-19.8%,?,?,23.1µM*
CC(=O)CSc1ccc(-c2nc3cc(C)c(C)cc3[nH]2)cn1,-82.3*,-29.5%,?,-16.8%,?
CCN(Cc1ccccc1)C(=O)c1ccc(C)c(S(=O)(=O)N2CCCCC2)c1,0.1,4.9%,?,4.3%,16.4µM*
COc1cc(C2/C(=C(\O)c3ccc4c(c3)CC(C)O4)C(=O)C(=O)N2CCN2CCOCC2)cc(OC)c1OC (stereo unspecified),i,-3.7%,-16.3%,-0.7%,-3.9%

# Screening results deposited in PubChem by National Center for Advancing Translational Sciences (NCATS).
